Assay [1] can be described thus: Stat Signaling Pathway (AID 446; active = well fitted curve in either direction with a large enough effect, not every such curve was filed as active;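 also: ME-180 cervical cancer cells given 40 pM IL-6 alongside compound; SIE-controlled beta-lactamase reporter measured as 460/530 nm FRET emission ratio; % is scaled to controls: 0 for no effect and ±100 for the full control effect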). Particulars: ME-180 SIE beta-lactamase reporter, IL-6 stimulated, 5 h; at 17.2 µM (top of the series) unless noted. Put shortly:
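Normalization used AC90 stimulation (300 pM IL-6) and AC90 inhibition (125 nM pan-JAK inhibitor at 40 pM IL-6). The underlying signal is SIE-driven beta-lactamase in ME-180 cells after 5 h IL-6 exposure with compound.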

The target in assay [2] is Glucocorticoid receptor (Homo sapiens) (UniProt P04150). The experiment in a line: GR-GFP Redistribution (AID 450). Also: potency is read from the fitted curve at half-maximal effect.
Assay [3] shares this target. Nature of the assay: GR-EFC Redistribution (AID 451; calls by dose curve; also: potency is read from the fitted curve at half-maximal effect). Particulars: CHO-K1 GR-EFC translocation, beta-gal luminescence, 2 h. Put shortly:
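CHO-K1 cells expressing nuclear EA and GR-ED fragments of b-gal; compounds titrated up to 46 uM final, 2 h at 37 C. GR nuclear translocation read as complemented b-gal luminescence after 1 h RT detection.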

Assay [4] has as its target 3',5'-cyclic-AMP phosphodiesterase 4B (Homo sapiens) (UniProt Q07343). The experiment in a line: qHTS Assay for Inhibitors of PDE-IV (AID 607; active = well fitted activation curve with a large enough effect in the main read-out, with a control signal flat, not every such curve was filed as active; also: % of control where 0% means no effect). The method, boiled down: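 HEK293 ACTOne cells with CNG channel (1000/well), endogenous PDE4; membrane potential dye, compounds up to 22.9 uM final. Fluorescence Ex 535/Em 590; RO 20-1724 (100 uM final) as reference.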
For orientation: In qHTS, concentration-response curves come from the screen itself.

Assay [5] addresses Guanine nucleotide-binding protein G(i) subunit alpha-1 (Homo sapiens) (UniProt P63096). The experiment in a line: qHTS Assay for Inhibitors of RGS12 GoLoco Motif Activity (Green Fluorophore) (AID 879; active = well fitted curve in the direction sought with a large enough effect; an effect the other way counts as inactive or inconclusive;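 also: 0% = labeled peptide with Gαi1 and full inhibition = labeled peptide alone without protein; negative values mean loss of peptide binding seen as reduced polarization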). Put shortly: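 A drop in FITC polarization marked displacement of the FITC-tagged RGS12 GoLoco peptide (10 nM) from Gαi1 (50 nM). Compounds were incubated 10 min at room temperature in Tris pH 7.5 buffer containing 150 mM NaCl, 0.1 mM GDP and 0.05% NP40; unlabeled peptide titration served as control.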

Assay [6] in a line: qHTS Assay for Identification of Small Molecule Antagonists for Thrombopoietin (TPO) Signaling Pathway (AID 918; active = well fitted curve in the direction sought with a large enough effect; an effect the other way counts as inactive or inconclusive; also: potency is read from the fitted curve at half-maximal effect; nearly all actives have a fitted effect of over 60% in size). The settings on record: TPO-dependent cell signaling reporter, antagonist mode. The method, boiled down:
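Antagonist mode at EC50 TPO (26 pM) in IL-3-free medium; murine Ba/F3 cells with human TPO receptor and GPIIb-promoter luciferase, 24 hrs at 37 C before luminescent detection.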

The target in assay [7] is Pyruvate kinase (Leishmania mexicana) (UniProt Q27686). Nature of the assay: qHTS Validation Assay for Inhibitors of Leishmania Mexicana Pyruvate Kinase (AID 945; active = well fitted curve in the direction sought with a large enough effect; an effect the other way counts as inactive or inconclusive;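 also: 0% = DMSO only neutral control wells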). Put shortly: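 qHTS eight-point titrations against 0.2 nM LmPYK (E451W) in imidazole buffer pH 7.2 with 0.5 mM PEP, 0.1 mM ADP; 1 h, room temperature. Readout: PKLight luminescence, normalized to neutral DMSO wells.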

For assay [8], the target named is Pyruvate kinase PKM (Homo sapiens) (UniProt P14618). Nature of the assay: qHTS Assay for Activators of Human Muscle Pyruvate Kinase (AID 954; active = well fitted curve in the direction sought with a large enough effect, not every such curve was filed as active;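 also: 0% = uninhibited enzyme and -100% = no enzyme or full thiadiazolimine inhibition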). Put shortly: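 Compound pinned into substrate mix (0.5 mM PEP, 0.1 mM ADP), then 0.1 nM PKM2 added; 1 h, RT. Stop/detection luciferase reagent added, luminescence read. Normalized to no-inhibition and no-enzyme or reference-inhibitor controls.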

For assay [9], the target named is Alpha-galactosidase A (Homo sapiens) (UniProt P06280). The experiment in a line: Counterscreen for Glucocerebrosidase Inhibitors: qHTS Assay for Human alpha-Galactosidase at pH 4.5 (AID 992; active = well fitted curve in the direction sought with a large enough effect; an effect the other way counts as inactive or inconclusive; also: 0% is about no effect). The method, boiled down: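 Steps: enzyme (2 nM final), then compound across 0.7 nM to 77 uM, then 80 uM fluorogenic galactopyranoside substrate; incubate 20 min at room temperature; quench at pH 10; measure fluorescence at 365/440 nm.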
For orientation: The purpose of a counterscreen is to sort out artefacts and off-target activity.

Assay [10] deals with alpha-glucosidase (Oryza sativa, rice) (UniProt Q653V4). Nature of the assay: Counterscreen for Glucocerebrosidase Inhibitors: qHTS Assay for Rice alpha-Glucosidase at pH 5.0 (AID 997; active = well fitted curve in the direction sought with a large enough effect; an effect the other way counts as inactive or inconclusive;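 also: 0% = full activity with enzyme and -100% = basal without enzyme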). Put shortly: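 Endpoint fluorogenic assay at pH 5.0: compounds (0.7 nM to 77 uM) titrated against 4 nM rice enzyme and 400 uM 4-MU-alpha-glucoside for 20 min at room temperature; NaOH/glycine stop, read ex 365/em 440 nm, Hill-fitted AC50.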

A short description of assay [11]: qHTS Assay for Identification of Small Molecule Agonists for Hypoxia Response Element Signaling Pathway (AID 914; active = well fitted activation curve with a large enough effect in the signal ratio, with a control signal flat, not every such curve was filed as active; the % refers to the signal ratio; also: potency is read from the fitted curve at half-maximal effect). The settings on record: ME-180 (cervical carcinoma) HRE-bla reporter, beta-lactamase ratio, CoCl2, 17 h; activation: hits give high values. Put shortly:
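Positive modulation of EC50 CoCl2-induced hypoxia response element signaling is measured in ME-180 cells with a beta-lactamase reporter. Compounds are titrated, incubation runs 17 hours, and %Activity derives from the blue/green ratio.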

Assay [12] in a line: qHTS Assay for Identification of Small Molecule Antagonists for NFkB Signaling Pathway (AID 895; active = well fitted inhibition curve with a large enough effect in the signal ratio, with a control signal flat, not every such curve was filed as active; the % refers to the signal ratio; also: potency is read from the fitted curve at half-maximal effect). The method, boiled down:
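ME-180 NFkB-bla cells (beta-lactamase under NFkB response element), plated overnight, treated with compound then 10 pM TNF alpha (about EC50) for 5 hrs at 37 C. LiveBLAzer FRET read at 460/530 nm emission, 405 nm excitation.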

Assay [13] deals with Muscarinic acetylcholine receptor M1 (Rattus norvegicus) (UniProt P08482). The experiment in a line: qHTS Assay for Antagonists of Acetylcholine Muscarinic M1 Receptor: Measurement of IP-One Response (AID 944; active = well fitted curve in the direction sought with a large enough effect; an effect the other way counts as inactive or inconclusive; also: potency is read from the fitted curve at half-maximal effect; nearly all actives have a fitted effect of over 75% in size). The method, boiled down:
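Antagonism was measured as loss of carbachol-driven (EC80) IP1 accumulation in CHO cells carrying rat M1, using a homogeneous IP-One TR-FRET kit read at 620 and 665 nm.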

Assay [14] deals with Mitogen-activated protein kinase 10 (Mus musculus) (UniProt Q61831). The experiment in a line: JNK3 AlphaScreen Assay (AID 530; active = well fitted curve in either direction with a large enough effect, not every such curve was filed as active;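 also: kinase came from lysate of stimulated human HepG2 cells; signal reports phosphorylation of biotinylated GST-cJun 1-79 at Ser73 with 10 µM ATP; % is scaled to controls: 0 for no effect and ±100 for the full control effect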). The method, boiled down:
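HepG2 lysate (IL-1b/TNFa pre-activated) + biotin-GST-cJun 1-79 + anti-pSer73 cJun; cpd titration, 15 min RT; ATP 10 uM start; Tris pH 7.6, MgCl2, DTT, vanadate; beads in EDTA buffer; AlphaScreen.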
(Alpha assays give light when donor and acceptor beads are brought close together.)

Where “and” joins values, the source holds several entries; their conditions need not be identical. Equal entries are not always repeated. Values without a mark were called inactive. Inconclusive results are not listed. Calls of active or inactive are those of the source.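 The calls were made as follows, unless noted: active = compounds whose dose series gives a full or clear partial fitted curve of increased nuclear translocation; inconclusive = weak partial curve or effect only at the top dose; inactive = no dose-dependent translocation response.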

Guanine nucleotide-binding protein G(i) subunit alpha-1 (Homo sapiens), sequence (P63096 whole entry, looked up): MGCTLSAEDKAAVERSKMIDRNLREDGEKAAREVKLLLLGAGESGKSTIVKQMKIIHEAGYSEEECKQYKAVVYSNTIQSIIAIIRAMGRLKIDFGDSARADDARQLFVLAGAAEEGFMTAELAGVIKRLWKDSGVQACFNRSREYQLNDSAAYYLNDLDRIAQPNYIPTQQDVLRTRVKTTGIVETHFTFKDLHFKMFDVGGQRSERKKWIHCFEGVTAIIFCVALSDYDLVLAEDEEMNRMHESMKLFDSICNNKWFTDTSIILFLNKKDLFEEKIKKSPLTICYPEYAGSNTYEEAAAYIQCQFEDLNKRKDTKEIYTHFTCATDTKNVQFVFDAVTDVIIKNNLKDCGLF
Pyruvate kinase (Leishmania mexicana), sequence (Q27686 2-499 E452W): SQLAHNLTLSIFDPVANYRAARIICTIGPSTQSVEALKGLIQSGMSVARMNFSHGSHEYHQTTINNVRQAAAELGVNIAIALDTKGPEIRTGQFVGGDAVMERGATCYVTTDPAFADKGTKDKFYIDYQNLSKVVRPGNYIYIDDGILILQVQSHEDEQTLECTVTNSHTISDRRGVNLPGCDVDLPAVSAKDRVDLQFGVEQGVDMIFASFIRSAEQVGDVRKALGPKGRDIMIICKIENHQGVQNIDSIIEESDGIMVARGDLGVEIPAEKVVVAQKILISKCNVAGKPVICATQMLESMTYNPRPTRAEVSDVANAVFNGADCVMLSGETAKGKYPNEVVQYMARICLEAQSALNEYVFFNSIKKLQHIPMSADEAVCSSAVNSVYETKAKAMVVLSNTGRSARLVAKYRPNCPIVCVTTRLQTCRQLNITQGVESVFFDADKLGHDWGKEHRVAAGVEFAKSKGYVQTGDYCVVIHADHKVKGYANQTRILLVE
Pyruvate kinase PKM (Homo sapiens), sequence (P14618 whole entry, looked up): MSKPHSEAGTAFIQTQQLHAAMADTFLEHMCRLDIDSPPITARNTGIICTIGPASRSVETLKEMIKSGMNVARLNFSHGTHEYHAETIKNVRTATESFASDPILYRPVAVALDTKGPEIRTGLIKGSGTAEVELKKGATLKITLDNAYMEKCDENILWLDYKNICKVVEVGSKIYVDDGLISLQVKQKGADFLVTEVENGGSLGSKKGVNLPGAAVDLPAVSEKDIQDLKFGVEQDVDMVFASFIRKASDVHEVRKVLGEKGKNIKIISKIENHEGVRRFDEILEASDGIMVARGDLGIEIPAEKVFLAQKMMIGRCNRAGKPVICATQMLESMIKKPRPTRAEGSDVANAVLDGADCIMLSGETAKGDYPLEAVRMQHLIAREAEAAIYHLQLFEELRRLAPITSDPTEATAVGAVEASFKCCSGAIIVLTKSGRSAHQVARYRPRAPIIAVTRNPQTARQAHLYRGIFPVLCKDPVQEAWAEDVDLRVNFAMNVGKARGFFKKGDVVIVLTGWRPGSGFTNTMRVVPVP
Glucocorticoid receptor (Homo sapiens), sequence (P04150 whole entry, looked up): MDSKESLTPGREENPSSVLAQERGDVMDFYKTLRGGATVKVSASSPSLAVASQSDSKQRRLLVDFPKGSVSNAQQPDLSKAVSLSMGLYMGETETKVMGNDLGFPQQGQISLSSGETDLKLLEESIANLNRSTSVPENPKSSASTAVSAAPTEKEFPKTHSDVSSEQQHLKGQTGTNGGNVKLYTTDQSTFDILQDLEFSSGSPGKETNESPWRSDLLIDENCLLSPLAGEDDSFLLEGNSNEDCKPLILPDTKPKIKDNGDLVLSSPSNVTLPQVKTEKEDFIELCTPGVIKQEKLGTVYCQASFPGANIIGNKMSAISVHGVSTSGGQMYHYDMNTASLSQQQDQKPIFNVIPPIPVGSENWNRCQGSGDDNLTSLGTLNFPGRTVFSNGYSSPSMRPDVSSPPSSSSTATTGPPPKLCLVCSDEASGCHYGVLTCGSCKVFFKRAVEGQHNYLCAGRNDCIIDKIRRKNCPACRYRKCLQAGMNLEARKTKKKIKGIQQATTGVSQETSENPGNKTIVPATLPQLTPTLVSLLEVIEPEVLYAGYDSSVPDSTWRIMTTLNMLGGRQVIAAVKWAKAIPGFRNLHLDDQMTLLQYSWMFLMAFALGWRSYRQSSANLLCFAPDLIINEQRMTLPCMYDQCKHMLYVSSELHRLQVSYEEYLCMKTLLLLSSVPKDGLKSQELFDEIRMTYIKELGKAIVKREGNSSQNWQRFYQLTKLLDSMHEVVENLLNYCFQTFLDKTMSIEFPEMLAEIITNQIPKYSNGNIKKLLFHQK
Alpha-galactosidase A (Homo sapiens), sequence (P06280 whole entry, looked up): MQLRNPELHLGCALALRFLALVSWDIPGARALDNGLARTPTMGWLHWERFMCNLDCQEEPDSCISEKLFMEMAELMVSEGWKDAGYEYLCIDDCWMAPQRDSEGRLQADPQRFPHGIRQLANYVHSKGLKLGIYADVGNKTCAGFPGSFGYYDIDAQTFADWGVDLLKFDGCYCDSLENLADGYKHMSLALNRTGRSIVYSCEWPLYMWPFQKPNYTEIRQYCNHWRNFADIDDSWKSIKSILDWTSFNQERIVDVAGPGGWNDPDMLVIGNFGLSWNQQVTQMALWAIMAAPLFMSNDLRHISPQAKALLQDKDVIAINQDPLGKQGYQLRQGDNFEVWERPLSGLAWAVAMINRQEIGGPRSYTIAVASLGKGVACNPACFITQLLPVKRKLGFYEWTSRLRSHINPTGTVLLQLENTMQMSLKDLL
3',5'-cyclic-AMP phosphodiesterase 4B (Homo sapiens), sequence (Q07343 whole entry, looked up): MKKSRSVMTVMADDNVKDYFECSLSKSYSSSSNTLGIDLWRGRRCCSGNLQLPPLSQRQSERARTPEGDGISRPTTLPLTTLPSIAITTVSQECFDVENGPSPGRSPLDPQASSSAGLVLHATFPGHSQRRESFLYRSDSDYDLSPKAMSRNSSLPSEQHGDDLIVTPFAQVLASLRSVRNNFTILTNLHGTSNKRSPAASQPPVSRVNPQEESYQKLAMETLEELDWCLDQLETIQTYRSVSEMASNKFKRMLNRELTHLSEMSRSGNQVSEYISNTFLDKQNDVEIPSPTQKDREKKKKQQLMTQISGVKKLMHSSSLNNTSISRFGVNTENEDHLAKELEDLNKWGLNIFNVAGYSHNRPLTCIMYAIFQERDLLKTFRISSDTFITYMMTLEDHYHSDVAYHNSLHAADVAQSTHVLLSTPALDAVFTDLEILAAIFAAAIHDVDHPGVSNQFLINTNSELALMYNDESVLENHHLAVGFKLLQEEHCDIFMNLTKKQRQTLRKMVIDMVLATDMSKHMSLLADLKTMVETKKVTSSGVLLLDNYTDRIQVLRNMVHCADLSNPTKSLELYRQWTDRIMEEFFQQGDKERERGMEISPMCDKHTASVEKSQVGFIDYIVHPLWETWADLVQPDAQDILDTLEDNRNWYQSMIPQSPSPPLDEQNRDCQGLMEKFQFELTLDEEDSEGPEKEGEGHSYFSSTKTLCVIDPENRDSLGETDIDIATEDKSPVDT
Muscarinic acetylcholine receptor M1 (Rattus norvegicus), sequence (P08482 whole entry, looked up): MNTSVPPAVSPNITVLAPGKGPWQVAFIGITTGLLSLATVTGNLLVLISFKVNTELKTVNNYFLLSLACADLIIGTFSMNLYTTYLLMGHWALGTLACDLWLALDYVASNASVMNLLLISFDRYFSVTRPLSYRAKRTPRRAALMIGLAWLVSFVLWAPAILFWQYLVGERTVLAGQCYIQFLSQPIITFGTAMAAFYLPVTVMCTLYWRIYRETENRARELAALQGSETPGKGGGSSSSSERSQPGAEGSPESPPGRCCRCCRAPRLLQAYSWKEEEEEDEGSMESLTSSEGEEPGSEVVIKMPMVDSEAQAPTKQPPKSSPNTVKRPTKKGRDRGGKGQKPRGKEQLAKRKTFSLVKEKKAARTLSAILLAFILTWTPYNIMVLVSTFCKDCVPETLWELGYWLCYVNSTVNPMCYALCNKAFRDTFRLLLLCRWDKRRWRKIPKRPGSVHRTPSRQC

`Cc1ccc2nc(C(F)(F)F)c(C#N)c(N)c2c1`: the activity, negative = inhibition in assay [1] is -100% (active). For the same compound, the Potency in assay [2] is above 20.6 µM.
In the case of `C=CCOc1nc(-c2ccncc2)nc2ccccc12`, the activity, negative = inhibition in assay [1] was 12.7%. In addition, in [2], the Potency was above 20.6 µM.
Taken in the same sequence, the figures for `CCc1[nH]nc2c1C(c1ccc(Br)s1)C(C#N)=C(N)O2` (configuration not stated) were -17.3% and above 20.6 µM.
As for `COc1ccccc1N=Cc1nc(-c2ccccc2)oc1OC(C)=O`, the Potency in assay [2] is above 20.6 µM.
Turning to `COc1ccc(C(=O)CCN2CCCCCC2)cc1`, in [1], the activity, negative = inhibition was -28.1%. The Potency in assay [2] was above 20.6 µM.
In the case of `Cc1c(C)c2c(c(C)c1O)CC[C@@](C)(CN1CCN(c3cc(N4CCCC4)nc(N4CCCC4)n3)CC1)O2`, the activity, negative = inhibition in assay [1] is 19.8% [at 38 µM]. In addition, the Potency in [2] was above 46 µM; in [3], above 46 µM; in assay [6], 10 µM (active). Further, the Potency entry in [4] and in assay [7] was “inactive” each time. Besides, the compound was classed as inactive in assay [5], in [8], in assay [9] and in assay [10].
With `CCCOc1ccc(Cl)cc1CN1CCOCC1`, the activity, negative = inhibition in [1] was 8.53%. In addition, in assay [2], the Potency is above 20.6 µM.
The matching figures for `Fc1ccc2[nH]c3c(N4CCN(c5ccccc5)CC4)ncnc3c2c1`: -93.2% (active) and above 20.6 µM.
With `CCOc1ccc(C2=Nn3c(nnc3-c3ccccc3OC)SC2)cc1`, the activity, negative = inhibition in [1] was -10.6%. Moreover, the Potency in [2] was above 20.6 µM.
As for `CCCc1nn(C)c2c1C(c1cccnc1)C(C#N)=C(N)O2` (configuration not stated), the activity, negative = inhibition in assay [1] is 4.95%. Further, the Potency in [2] is above 20.6 µM.
Take `Cc1c(C)c2cc(Cl)c(O)c(CN3CCN(C)CC3)c2oc1=O`: the activity, negative = inhibition in assay [1] was 11.1%. Also, the Potency in assay [2] is above 20.6 µM; in [11], 7.94 µM (active).
On to `N#C[C@@H](Cc1ccc(O)c(O)c1)C(=O)N1CCc2ccccc21`, for which, in assay [1], the activity, negative = inhibition was 26% [at 38 µM]. Further, the Potency was above 46 µM in assay [2] and 10 µM (active) in [12]. Besides, the Potency entry in [4] and in assay [7] was “inactive” in each case. The compound was classed as inactive in [5], in [8], in assay [9] and in [10].
For `CC1(C)CC(=O)C2=C(C1)Oc1nc3ccccc3cc1C2C(C#N)C#N` (configuration not stated), in [1], the activity, negative = inhibition was -93% (active). The Potency in assay [2] is above 20.6 µM.
Consider `COC(=O)C1=C(C)NC(C)=C(C(=O)OCCN(C)Cc2ccccc2)[C@@H]1c1cccc([N+](=O)[O-])c1`, for which, in assay [1], the activity, negative = inhibition is -11.8% [at 38 µM]. The figures for the Potency in assay [2], in assay [3] and in assay [13] were above 46 µM, above 46 µM and 17.8 µM (active), respectively. The outcome in assay [5], in assay [8], in assay [9] and in [10] was inactive. The Potency result in assay [7] is “inactive”.
Take `Cc1cc(/C=c2/sc3nc4ccccc4n3c2=O)c(C)n1-c1ccccn1`: in [1], the activity, negative = inhibition is -5.6%. Also, the Potency in [2] was above 20.6 µM.
The matching figures for `CCOC(=O)c1c(C)n(C)c2ccc(O)c(CN3CCCCC3)c12`: 18.3% and above 20.6 µM.
With `CSc1ccc2c(c1)N(CC[C@H]1CCCCN1C)c1ccccc1S2`, the activity, negative = inhibition in assay [1] was -7.21%. Moreover, the Potency in [2] was > 46 µM and > 20.6 µM; in assay [3], > 46 µM and > 20.6 µM; in assay [6] it was 12.6 µM (active). The Potency result in assay [14], in assay [4] and in [7] was “inactive” each time. For the same compound, the compound was called inactive in [5], in assay [8], in assay [9] and in [10].
As for `Cc1csc(NC(=O)CSc2nsc(SCC(=O)Nc3nc(C)cs3)c2C#N)n1`, the Potency in assay [2] was above 20.6 µM.
Same read-out and setting: as for `N#C/C(=C\N1CCN(Cc2ccc3c(c2)OCO3)CC1)c1nc2ccccc2s1`, the figure is above 20.6 µM.
Still for that read-out and setting: as for `Cn1c(NCc2ccco2)nc2c1c(=O)n(Cc1ccc(Cl)c(Cl)c1)c(=O)n2C`, the figure is above 20.6 µM; as for `Cc1ccc(N2C(=O)c3sc4nnc(C)c(=O)n4c3C2=O)cc1`, above 20.6 µM; as for `Cc1ccc(C2C3CN(C(C)C)CC=C3C(C#N)=C(N)C2(C#N)C#N)cc1` (configuration not stated), above 20.6 µM.
On the same count and under the same terms, as for `COC(=O)c1ccc(C2/C(=C(\O)c3ccc(OC)c(C)c3)C(=O)C(=O)N2c2cc(C)on2)cc1` (configuration not stated), the figure is above 20.6 µM; as for `N#Cc1nc(-c2cccs2)oc1NCc1ccc2c(c1)OCO2`, above 20.6 µM.

For the origin of these results see PubChem BioAssay (NCATS).
